Screens: PubChem, National Center for Advancing Translational Sciences (NCATS)
Compounds with a hit are over-represented: about 2.4% of the library has one in this group of screens.
WRN helicase inh: blocks human WRN helicase; Q14191; WRN helicase unwinding, fluorescent forked duplex, kinetic; Potency, µM (doses to about 114 µM), for inactives: at the top dose activity change, negative = inhibition, usual class: inhibitors; 360,000 tested, 0.46% active; note: potency is the fitted concentration of half-maximal effect; % is set by controls: 0 for no effect and ±100 for the full control effect; nearly all actives have a fitted effect of over 55% in size
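Fluorescence dequenching readout, ex 525 nm/em 598 nm, kinetic mode: forked duplex DNA (100 nM final) with adjacent fluorophore and quencher unwound by WRN (20 nM final) with 2 mM ATP. Compound preincubation 15 min, room temperature.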
POLI inh: inhibitors of human DNA polymerase iota | Q9UNA4 | Pol iota fluorescent replication assay, 10 min | Potency, µM (highest dose often 115 µM), inactives show at the top dose activity, negative = inhibition, actives largely listed as inhibitors | 390,000 tested, 1% active; note: potency is the fitted concentration of half-maximal effect
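Pol iota at 10 nM preincubated 15 min with compounds at room temperature; reaction started with fluorescent substrate, 50 nM final. Fluorescence read kinetically at 0 and 10 min; buffer-only wells as negative control.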
Pol eta inh: inhibitors of human DNA polymerase eta | Q9Y253 | recombinant Pol eta, fluorescent DNA replication assay | Potency, µM (series often up to 114 µM), inactives show top-dose activity change, negative = inhibition, most hits filed as inhibitors | 390,000 tested, 1.2% active | AID 588591; note: potency is the fitted concentration of half-maximal effect; % is set by controls: 0 for no effect and ±100 for the full control effect
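Fluorescent replication assay: 50 nM final substrate added after a 15 min room-temperature compound preincubation with 10 nM enzyme. Signal taken at 0 min and again at 10 min.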
Pol beta inh-1: blocks human DNA polymerase beta activity | Pol beta primer extension/strand displacement, fluorescence kinetic | Potency, µM (series often up to 114 µM), for the others: top-dose activity change, negative = inhibition, actives largely listed as inhibitors | 340,000 tested, 1.3% active; note: potency is the fitted concentration of half-maximal effect; % is set by controls: 0 for no effect and ±100 for the full control effect
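Reaction started by 50 nM substrate onto compound-treated Pol beta (10 nM, 15 min preincubation, room temperature); plates read at 0 min and 10 min. Normalized concentration-effect data fitted by four-parameter Hill equation.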
Pol kappa inh: blocks human DNA polymerase kappa activity; AID 588579; 400,000 tested, 0.53% active; Q9UBT6; Potency, µM (top dose mostly 107 µM), for inactives: at the highest dose activity, negative = inhibition, hits mostly inhibitors; purified Pol kappa, fluorescent DNA synthesis assay, 10 min; note: potency is the fitted concentration of half-maximal effect; % is set by controls: 0 for no effect and ±100 for the full control effect
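First, compounds were pin-transferred onto 10 nM Pol kappa. After 15 min at room temperature, substrate was added to 50 nM final. Fluorescence was then measured kinetically at 0 and 10 min.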
FEN1 inh: blocks human flap endonuclease 1. P39748. Recombinant FEN1 flap cleavage, fluorescence, 15 min. Potency, µM (top dose mostly 114 µM), without a hit: at the top dose activity change, negative = inhibition, usual class: inhibitors. 390,000 tested, 0.35% active. AID 588795; note: potency is the fitted concentration of half-maximal effect; % is set by controls: 0 for no effect and ±100 for the full control effect; nearly all actives have a fitted effect of over 65% in size
Target sequence (P39748 whole entry, looked up): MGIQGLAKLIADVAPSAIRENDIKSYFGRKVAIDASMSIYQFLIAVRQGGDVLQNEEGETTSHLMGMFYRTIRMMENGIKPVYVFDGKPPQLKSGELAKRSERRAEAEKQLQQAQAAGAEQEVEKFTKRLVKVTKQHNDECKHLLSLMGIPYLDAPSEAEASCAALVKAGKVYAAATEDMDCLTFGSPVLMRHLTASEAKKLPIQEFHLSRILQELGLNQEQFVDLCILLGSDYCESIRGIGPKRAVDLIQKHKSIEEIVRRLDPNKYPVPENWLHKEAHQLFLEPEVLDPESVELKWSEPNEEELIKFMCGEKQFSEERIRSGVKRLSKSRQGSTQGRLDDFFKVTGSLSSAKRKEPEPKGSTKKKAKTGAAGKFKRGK
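Compounds are tested as a concentration series against 10 nM FEN1; after a 15 min room-temperature preincubation, 50 nM substrate starts cleavage, with plate reads at 0 and 15 min. Normalized responses are fitted by a Hill equation.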
Pol beta inh-2: Inhibitors of human DNA polymerase beta, hit validation | AID 540280 | 250 tested, 87% active | Potency, µM, usual class: inhibitors | shares compounds with Pol beta inh-1 | Pol beta primer extension/strand displacement, fluorescence kinetic; calls by dose curve; note: potency is the fitted concentration of half-maximal effect
Klenow counter: Klenow polymerase inhibition, pol beta selectivity check. shares compounds with Pol beta inh-1. Klenow exo- polymerase counter-screen, fluorescent DNA substrate. activity change, negative = inhibition, % at 57.1 µM. 250 tested, under 10 active
HIV RT counter: counter-screen for DNA polymerase beta inhibitors: HIV-1 RT inhibition; shares compounds with Pol beta inh-1; HIV-1 RT polymerase activity, counter-screen; activity % (negative = inhibition, positive = activation), % at 57.1 µM; 250 tested, under 10 active
POLB valid: validation of human DNA polymerase beta inhibitors; radiolabeled primer extension gel assay, phosphorimager; inhibition, % at 10 µM; 110 tested, 91% active; shares compounds with Pol beta inh-1; AID 540325;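 active = inhibition at 10 µM of 30% or more; inconclusive = no clear call, values can overlap the other calls; inactive = inhibition at 10 µM under 30%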
Active calls of the source: *; ? = inconclusive; nt = not tested or not shown; [ ] = remark or other dose. Unless noted, calls come from the whole dose curve; as a rule, active = well fitted curve in the direction sought with a large enough effect; inconclusive = small, poorly fitted or top-dose-only effect, or another doubt; inactive = no such curve, though single readings can be large; an effect the other way counts as inactive or inconclusive.

SMILES	WRN helicase inh	POLI inh	Pol eta inh	Pol beta inh-1	Pol kappa inh	FEN1 inh	others
O=C(CSc1nc2sccc2c(=O)[nH]1)N1CCN(c2ccccc2)CC1	-11%[11.6 µM]	?	50µM*	25µM*	?	1%
COc1ccc(COc2ccsc2C(=O)Nc2ccc(Cl)c(Cl)c2)cc1	-29%[57.1 µM]	45%	?	35µM*	-1%	4%
CCOC(=O)C1=C(C)NC2(O)c3ccccc3C(=O)C12O (configuration not stated)	3%	2%	-14%	3%	1%	-8%
CCC(C)C(=O)OC1CCC=C2C=CC(C)C(CCC3CC(O)CC(=O)O3)[C@@H]21 (some centres not stated)	nt	nt	nt	nt	-14%[19.4 µM]	nt
O=C(CCn1c(=O)c2sccc2n(CC(=O)NCc2ccco2)c1=O)NCc1ccccc1	-11%	?	-8%	-17%	2%	12%
COc1cc(NC(=O)CN2C(=O)C(c3ccc(C)cc3)=NC23CCCCCC3)cc(OC)c1	nt	39%	nt	0%	-2%	11%
COc1ccccc1N1CCN(C(=O)c2ccc3nc(-c4ccco4)c(-c4ccco4)nc3c2)CC1	-19%	?	-17%	28µM*	-28%	-20%
Clc1ccccc1Nc1ncnc2c1nc1n2CCCCC1	nt	-1%	-10%	4%	-6%	31%
Cc1ccccc1-c1noc(-c2ccc(N3CCCCC3)c([N+](=O)[O-])c2)n1	nt	-22%	-3%	-29%	-32%	11%
O=Nc1[nH]c(=O)c(/C=C(\O)c2ccccc2)nc1NO	-15%	4µM*	?	?	-17%	?
O=C1c2cccnc2C(Nc2cccc(F)c2)N1Cc1ccco1 (configuration not stated)	2%	-28%	-5%	22%	-5%	-3%
O=C(N/N=C/c1cc(Br)c(Br)o1)c1cccnc1	?	?	11µM*	32µM*	?	1%
NC(=O)[C@@H]1CCCNc2c(F)cc([N+](=O)[O-])cc2C(=O)N[C@@H](CCC(=O)O)C(=O)N[C@@H](CO)C(=O)N1	-4%	?	3%	11%	-21%	-7%
C[n+]1ccc(/C=C/c2ccc([N+](C)(C)C)cc2)c2ccccc21	nt	?	nt	nt	?	22µM*
Cc1[nH][nH]c(=O)c1C(c1ccc(N(C)C)c(Br)c1)c1c(C)[nH][nH]c1=O	-14%	36%	-11%	40%	-5%	14%
COc1cccc2sc(Nc3nnc(-c4ccc(F)cc4)o3)nc12	-27%	-23%	50µM*	13µM*	-22%	-19%	Pol beta inh-2=35*;Klenow counter=-3;HIV RT counter=97;POLB valid=85*
COc1ccc(OC)c(/C=N/NC(=O)c2[nH]ncc2Br)c1	4%	-7%[58.9 µM]	-20%	37%	-3%	3%
CC(CN1CCN(c2ccccc2)CC1)c1ccccc1 (configuration not stated)	-3%[11.6 µM]	45µM*	-10%	15%	-16%	-9%
NC(=O)c1ccsc1NC(=O)COC(=O)c1ccccc1F	6%	79µM*	-7%	nt	-3%	10%
CCOCCCNC(=O)/C(C#N)=C/c1ccc(C(=O)OC)cc1	-5%	-12%	1%	2%	-12%	-11%
COc1ccc2c3c(cccc13)C(=O)N(O)C2=O	-14%	1%	-8%	35µM*	-18%	0.35µM*
CCc1cc2ccc(OC)cc2nc1SCC(=O)N1CCN(C(=O)c2ccco2)CC1	-1%	-2%	-17%	12%	-2%	1%
CCOC(=O)COc1ccc2nsnc2c1Cl	-5%	6%	-18%	1%	-28%	5%
Cc1ccc(O)c(C(=O)c2cnn(C(=O)COc3ccc(Cl)cc3)c2)c1	-17%[57.1 µM]	14%	?	5.6µM*	-3%	-10%	Pol beta inh-2=14*;Klenow counter=-13;HIV RT counter=16
C#CCCc1cocc1/C=[N+](\[O-])c1ccc(C(=O)OCC)cc1	-9%	35µM*	3%	nt	?	-20%
SMILES	WRN helicase inh	POLI inh	Pol eta inh	Pol beta inh-1	Pol kappa inh	FEN1 inh	others
Cc1cc(C)cc(NC(=O)CSCc2nc3c(nnn3Cc3ccc(F)cc3)c(=O)[nH]2)c1	-28%[57.1 µM]	45µM*	?	nt	-39%	?
COc1ccc(OCC(=O)OCCN2C(=O)c3ccccc3C2=O)cc1	-13%	5%	-12%	20µM*	-1%	-4%	Pol beta inh-2=32*;Klenow counter=-23;HIV RT counter=-19;POLB valid=85*
O=C(O)c1ccc(N=Nc2c(O)[nH]c3ccc(Br)cc23)cc1	-13%	-12%	?	1%	-7%	-12%
Cc1c(Cl)cccc1N=C1NC(=O)CS1	8%	nt	5%	nt	nt	nt
Cc1ccc(S(=O)(=O)c2ccc([N+](=O)[O-])o2)cc1	14µM*	18µM*	9%	nt	-12%	6%
CC(C)CN(C(=O)COC(=O)c1cc2c(s1)CCC2)C1CCS(=O)(=O)C1 (configuration not stated)	?	20µM*	3.5µM*	13µM*	40µM*	?	Pol beta inh-2=22*;Klenow counter=9;HIV RT counter=7
CCOc1ccc(Cl)cc1C1CC(=O)Nc2cc(OC)c(OC)c(OC)c21 (configuration not stated)	nt	-11%	-14%	6%	-1%	-1%
c1coc(CNc2nc(-c3cccs3)cs2)c1	-9%	173%	-22%	20µM*	-8%	-9%
O=C(Nc1ccc(F)cc1F)c1cccc2c1C(=O)N(C1CCCCC1)C2	nt	?	-22%	13µM*	-39%	11%
CCOc1cccc(CNc2ccc(O)cc2)c1OCc1ccccc1Cl	?	8.9µM*	?	-9%	-24%	?
COc1cc(N2C(=O)C=CC2=O)ccc1N1C(=O)C=CC1=O	20µM*	40µM*	25µM*	nt	40µM*	50µM*
COc1cc(OC)cc(C(=O)OCC(=O)NCc2ccco2)c1	7%[11.6 µM]	45µM*	?	nt	-38%	12%
